The panel holds about 83,000 compounds, 20% with a hit somewhere; the sample as a whole holds those more often.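 Cells were grown in 96-well plates and exposed to the test compound at a single concentration for 48 hours; results are reported as percent growth, with values below 10 considered active.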 The source made the active and inactive calls.
system: HT29 colon; test: NCI-60 one-dose screen, 48 h (100 = growth as untreated, 0 = no growth, -100 = all killed); details: 10 µM
Experimental: Growth inhibition of the HT29 human tumor cell line is measured as a screen for anti-cancer activity. Cells are grown in 96 well plates and exposed to the test compound for 48 hours. Compounds are tested at a single concentration, which is 10^-5 M for most compounds. The reported endpoint is percent growth (GI% or GIPRCNT), where numbers from 0 - 100% represent growth inhibition, and numbers from -100% - 0 represent cell death. For example, a value of 40 represents 60% growth inhibition. A value of 0 means no net growth occurred over the course of the experiment. A value of -40 indicates 40% of cells at the beginning of the experiment died by the end of the experiment. A value of -100 means all cells are dead at the end of the experiment.
NCI-60 Human Tumor Cell Lines Screen was performed using the standard one-dose NCI protocol, which is described in more detail at https://dtp.cancer.gov/discovery_development/nci-60/default.htm.
Compounds with GIPRCNT values below 10 were considered active. Activity score was based on GIPRCNT using the following formula: […]
Score is 0 for GIPRCNT values of 100 or above, 50 for GIPRCNT values of 0, and 100 for GIPRCNT values of -100.

| SMILES | growth |
| --- | --- |
| CCOC(=O)c1cc2c(n1Cc1ccccc1)-c1oncc1CC2 | 35.4% (inactive) |
| COc1ccc(-c2[nH]ncc2-c2cc(OC)c(OC)c(OC)c2)cc1 | -16.6% (active) |
| COc1cccc2c1C(=O)c1c(O)c3c(c(O)c1C2=O)C[C@@](O)(C(=O)COC(=O)c1cccnc1)C[C@@H]3OC1CC(N)C(O)C(C)O1 (stereo not given in full) | -29.5% (active) |
| O=C1/C(=C/c2ccc(O)cc2)CSc2ccc(Cl)cc21 | 69.3% (inactive) |
| COCCOC(=O)NC(=O)Nc1ccc(/C(=N/O)c2ccc(Cl)cc2)cc1 | -20.5% (active) |
| Cc1ccccc1[P+](Cc1ccccc1)(c1ccccc1)c1ccccc1 | 7.47% (active) |
| CC(=O)Nc1nc(C)c(C(=O)NNC=O)s1 | 99.8% (inactive) |
| O=C(c1ccccc1)C(Sc1ccccc1)c1ccccc1 (stereo not given) | 45.6% (inactive) |
| COc1ccc(OC)c([N+](=O)[O-])c1C=O | 55.6% (inactive) |
| CN(C)CCCN(Cc1ccccc1O)C(=S)Nc1ccc(Cl)cc1 | 106% (inactive) |
| CCc1c(C)[nH]c(=O)c(C(N)=O)c1C#N | 96.6% (inactive) |
| CC(=O)Oc1ccc(C2=Cc3ccc(OC(C)=O)cc3OC2C)cc1 (stereo not given) | 93.7% (inactive) |
| COc1c(-c2c3sc(=O)[nH]c3nc3c2c(=O)[nH]n3C(C)C)cc2c(c1OC)OCO2 | 102% (inactive) |
| Cc1ccc([P+](Cc2ccccc2)(c2ccccc2)c2ccccc2)cc1 | 3.42% (active) |
| C=CCOc1ccc2c(c1)CC[C@@H]1[C@@H]2CC[C@]2(C)C(=O)/C(=N/O)C[C@@H]12 | 2.91% (active) |
| O=C(OCC1OC(n2cc(C(F)(F)F)c(=O)[nH]c2=O)CC1OC(=O)c1ccc([N+](=O)[O-])cc1)c1ccc([N+](=O)[O-])cc1 (stereo not given) | 75.3% (inactive) |
| C/C=C\COc1cc(C)c(Cl)cc1Cl | 114% (inactive) |
| COc1ccc2nc(NC(=O)Nc3c(F)cccc3F)sc2c1 | 102% (inactive) |
| O=C(Nc1cccc(C(F)(F)F)c1)C(Cl)Cl | 92.2% (inactive) |
| O=c1oc2cc(OS(=O)(=O)C3CC3)ccc2c2c1CCCCCC2 | 25.9% (inactive) |

| SMILES | growth |
| --- | --- |
| Oc1[nH]c2ccccc2c1/C=c1/cc2c(c(-c3ccc(C(F)(F)F)cc3)n1)=Nc1ccccc1-2 | 20.2% (inactive) |
| COc1cc(-c2n/c(=C\c3c(O)[nH]c4ccccc34)cc3c2=Nc2ccccc2-3)cc(OC)c1OC | 4.2% (active) |
| COc1cc(CSc2nc3ccc(Cl)cc3c(=O)n2Cc2ccccc2)cc(OC)c1OC | 11.7% (inactive) |
| CCOC(=O)c1sc(NC(=O)c2cc(OC)c(OC)c(OC)c2)nc1C | 99.8% (inactive) |
| CCN1CCOC1C(C)C (stereo not given) | 99.3% (inactive) |
| CN(C)c1ccc2cc(-c3cc4c(oc3=O)-c3ccccc3OC4O)c(=O)oc2c1 (stereo not given) | 18.9% (inactive) |
| NC1CCC(Nc2nc(NCc3ccc(-c4cccs4)nc3)c3ncn(C4CCCC4)c3n2)CC1 (stereo not given) | -12.7% (active) |
| COc1cccc(-c2nnc(COc3ccc(-c4nc5ccccc5[nH]4)cc3OC)o2)c1 | 96.1% (inactive) |
| COc1cc(C2=Nc3c/c(=C\c4c(O)[nH]c5ccc(Cl)cc45)ccc3=N2)cc(OC)c1OC | -73.3% (active) |
| O=C(C=P(c1ccccc1)(c1ccccc1)c1ccccc1)c1ccc(Br)cc1 | 79.1% (inactive) |
| CCCOCC(O)CNCCN (stereo not given) | 102% (inactive) |
| COc1cc2nc(Sc3sc(N)nc3C)n(-c3ccc(Oc4ccccc4)cc3)c(=O)c2cc1OC | 75% (inactive) |
| CCCc1c(CC)c(=N)c2ccccc2n1C | 4.71% (active) |
| COc1ccc(N2CCN(c3nc(-c4ccccc4)c(C#N)c(=O)[nH]3)CC2)cc1 | 108% (inactive) |
| O=C(NNc1nc(N2CCCC2)nc(N2CCCC2)n1)c1ccccc1 | 102% (inactive) |
| C/C(=N\NC(=S)N1CCCC1)c1ccccn1 | 26.3% (inactive) |
| O=C(O)CNS(=O)(=O)c1ccc(OCCOc2ccc(S(=O)(=O)NCC(=O)O)cc2)cc1 | 98% (inactive) |
| Nc1nc(SCC#CCCl)c2[nH]cnc2n1 | 53.9% (inactive) |
| COc1ccc2oc(=O)cc(C(c3ccc[nH]3)c3ccc[nH]3)c2c1 | -10.5% (active) |
| NS(=O)(=O)c1ccc(N2N=C(c3ccc(-c4ccccc4)cc3)CC2c2ccc(Cl)cc2)cc1 (stereo not given) | 64.4% (inactive) |

Reference: PubChem BioAssay (NCI)
